Algae TAG accum – inducers of TAG accumulation in Chlamydomonas, primary screen, qHTS, Chlamydomonas reinhardtii | calls only at 10 µM (by protocol) | AID 1159537, 2015 | Nile Red fluorescence, 72 h | 44,000 compounds, 0.84% hits; call rule not given here;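 also: hits raise Nile Red signal meaning more stored TAG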
Starred values were filed as active, the others as inactive; i = inactive; + = active, no number. Only a selection was taken, and hits are over-represented in it overall.

SMILES	Algae TAG accum
Fc1ccccc1CSc1nc2ncccc2[nH]1	i
Cc1ccc2nc(NC(=O)CSc3nc(C)cc(=O)[nH]3)sc2c1	i
CCN(CC)CC(=O)Nc1ccc(Br)cc1	+
N#CSC1(c2ccccc2)C(=O)c2ccccc2C1=O	i
CC(=O)N(C1=C(N(C)C)C(=O)c2ccccc2C1=O)c1ccc(Br)cc1	i
Cc1cccc(OCCN2CCOCC2)c1C	i
Fc1ccccc1OCCN1CCOCC1	i
CCOc1ccc(OCCOCCN2CCCC2)cc1	i
O=C(Nc1cccnc1)c1ccc(-c2ccc(Cl)cc2)o1	i
COc1ccc(C)cc1N(CC(=O)Nc1ccc(Cl)cc1)S(C)(=O)=O	i
O=C(Nc1ncc(Cc2ccc(F)cc2)s1)C1CCCO1 (stereo unspecified)	i
O=S(=O)(c1ccc(F)cc1)N1CCN(C2CCCCC2)CC1	+
NC(=O)c1c(NC(=O)Cc2ccc(Cl)cc2)sc2c1CCC2	i
Cc1ccc(OCC(O)CN(C)C)cc1 (stereo unspecified)	i
CN1CCCN(Cc2cccc(Br)c2)CC1	i
CC(C)(Oc1ccc(Cl)cc1)C(=O)Nc1ccc(Br)cc1F	+
O=C(NC1CCCCCC1)c1ccc([N+](=O)[O-])cc1	i
CC(=O)Nc1ccccc1NC(=O)CCCOc1ccc(Cl)cc1Cl	i
CC(C)=CCn1c(N2CCCCC2)nc2c1c(=O)[nH]c(=O)n2C	i
c1ccc(N2CCN(CC3CCCCC3)CC2)cc1	+
Cc1cc(C)nc(SCC(=O)c2ccc(F)cc2F)n1	i
COc1ccc(CN2CCN(c3ccccc3Cl)CC2)c(OC)c1OC	i
Nc1ccc(C(=O)c2ccc(F)cc2)cc1	i
Cc1ccc(OCC(O)CN2CCCCC2)c(C)c1 (stereo unspecified)	i
CC(C)c1ccc(OCCOCCN2CCN(C)CC2)cc1	i
SMILES	Algae TAG accum
O=C(Cc1ccccc1[N+](=O)[O-])Nc1ncn[nH]1	i
COc1ccc(NC(=O)CCC(=O)O)c(OC)c1	i
CC1CCc2c(sc(NC(=O)c3ccccc3[N+](=O)[O-])c2C(N)=O)C1 (stereo unspecified)	i
COc1ccc(CN2CCN(Cc3cccc(OC)c3OC)CC2)cc1	i
O=[N+]([O-])c1ccc(C(O)CN2CCc3ccccc32)cc1 (stereo unspecified)	i
CCCOc1cccc(C(=O)Nc2ccc(Cl)cn2)c1	i
C1=CC2CC1CC2CN1CCN(C2CCC(c3ccccc3)CC2)CC1 (stereo unspecified)	+
COc1ccc2c(c1)C(C)=CC(C)(C)N2C(=O)CN1C(=O)CCC1=O	i
COc1cccc(Nc2nc(-c3cc(C)ccc3C)cs2)c1	i
CCN(CC)CC#Cc1ccc(C#CCN(CC)CC)cc1	+
Cc1ccc(-c2csc(Nc3ccccc3)n2)cc1	i
Cc1cc(-n2nc(C)cc2C)nc(N)n1	i
O=C(Nc1ccccc1C(=O)Nc1ccc([N+](=O)[O-])cc1)c1ccccc1	i
COc1ccccc1NC(=O)C1=C(C)NC(=O)NC1c1ccc([N+](=O)[O-])cc1 (stereo unspecified)	i
O=[N+]([O-])c1ccc(N2CCN(Cc3ccccc3)CC2)nc1	i
Cc1ccc(C)c(N(CC(=O)O)S(C)(=O)=O)c1	i
Cc1cccc(OCCCCN2CCOCC2)c1	+
CCCSc1nc(O)cc(=O)n1-c1ccccc1	i
Cc1ccc2nc(NC(=O)C3CCCCC3C(=O)O)sc2c1 (stereo unspecified)	i
CC(C)NC(=O)c1ccccc1NC(=O)c1ccccc1	i
N#C/C(=C\c1cccc(Oc2ccccc2)c1)c1nn(-c2ccccc2)c(N)c1C#N	i
CC1CCCCN1C(=O)c1ccccc1NS(=O)(=O)c1ccc(F)cc1 (stereo unspecified)	i
Clc1cc(Br)ccc1OCCN1CCOCC1	i
COc1ccc(Cl)cc1NC(=O)CN(C)S(=O)(=O)c1ccc(Cl)cc1	i
c1ccc(CCN2CCN(c3ccccc3)CC2)cc1	+
SMILES	Algae TAG accum
O=C(Nc1cccc2c1CCCC2)C(Cl)Cl	i
c1ccc(N2CCN(Cc3ccsc3)CC2)cc1	+
Cc1cccc(N2CCN(C(=O)C3CCN(CC(C)C)CC3)CC2)c1C	i
Cc1ccc(S(=O)(=O)Nc2ccccn2)c(C)c1C	i
Clc1ccc(Cl)c(OCCCCN2CCNCC2)c1	+
Cc1cc(Br)ccc1OCCCN1CCN(C)CC1	+
O=C(Nc1cccc2cccnc12)C1CCCO1 (stereo unspecified)	i
CCOc1cccc(OCCN2CCCC2)c1	i
O=C(Nc1ccc(S(=O)(=O)N2CCCCC2)cc1)c1cccc([N+](=O)[O-])c1	i
Cc1ccc(NC(=O)CN2CCN(c3ccc(F)cc3)CC2)cc1	i
CCN(CC)C(=O)C1CCCN(Cc2ccc(OC)c(C)c2)C1 (stereo unspecified)	i
C=CCc1cc(C)ccc1OCCN1CCN(C)CC1	i
Cc1ccc(C(=O)c2ccc(N3CCN(C(=O)c4cccs4)CC3)c(F)c2)cc1C	i
COc1ccccc1C(=O)N1CCN(C(=O)C(c2ccccc2)c2ccccc2)CC1	+
CN(CCC#N)C12CC3CC(CC(C3)C1)C2	+
CC1(C)CC(NC(=O)c2ccc(I)o2)CC(C)(C)N1	i
CN1CCN(CCCCOc2ccc(C(=O)c3ccccc3)cc2)CC1	i
O=C(Nc1ccc2oc(-c3ccncc3)nc2c1)c1ccccc1	i
COCc1nnc(NS(=O)(=O)c2ccc(Br)cc2)s1	i
CCOC(=O)N1CCN(Cc2cccc(Cl)c2Cl)CC1	i
O=C1c2ccccc2C(=O)N1CN1CCN(Cc2ccc3c(c2)OCO3)CC1	i
Fc1ccccc1N1CCN(C2Cc3ccccc3C2)CC1	i
c1ccc(-c2ccccc2OCCCN2CCOCC2)cc1	i
Cc1cc(C=O)c(C)n1-c1ccc(Br)cc1F	+
O=C(CN(C1CCCCC1)S(=O)(=O)c1ccc(F)cc1)NCc1cccnc1	i
SMILES	Algae TAG accum
COc1cc(C=O)ccc1OCCOc1cccc(C(C)C)c1	i
CCCSc1nnc(-c2ccc(Cl)cc2Cl)o1	i
O=c1c(CN2CCN(Cc3ccc4c(c3)OCO4)CC2)coc2ccccc12	i
CC(C)Oc1ccc(C(O)=C2C(=O)C(=O)N(CCCn3ccnc3)C2c2ccncc2)cc1 (stereo unspecified)	i
CC(=O)c1cccc(NC(=O)COc2ccc(C)c(C)c2)c1	i
CCOc1ccc(OCCOCCN2CCN(C)CC2)cc1	i
CN1CCC(N(C)Cc2cccc(Oc3ccccc3)c2)CC1	+
O=C(Nc1ccc([N+](=O)[O-])cc1)c1ccccc1Cl	+
COc1cc(OC)cc(C(=O)N2CCN(c3ccccn3)CC2)c1	i
COc1ccc(CNCc2ccc(C)cc2C)c(OC)c1	i
Cc1ccc(C(=O)Nc2c(C)cccc2C(C)C)cc1C	i
CN(C)CCN(Cc1ccccc1)c1nccc(N(C)C)c1C#N	i
c1ccc(OCCN2CCCC2)cc1	i
CC(C)NC(=O)c1ccccc1NS(=O)(=O)c1ccc(Br)cc1	i

Screening results deposited in PubChem by DiRusso Lab, Biochemistry Department, University of Nebraska.
